# ± gives the standard deviation of the averaged measurements. In all, about 25,000 sequences were measured (“ln(normalized median fluorescence intensity)”: median about 8.9, highest 2% from about 10 on). What follows is part of a selection rich in the highest values, with near analogues and random picks from the rest.
# Test system: PfAP2-LT AP2 domain (GST-tagged)
# Assay: gcPBM binding intensity (ln(normalized median fluorescence intensity)); higher = stronger DNA binding
# In short: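 Binding intensity is defined as the maximum Masliner-normalised natural-log median intensity across replicate spots for either probe orientation. It was measured on an Agilent 4 × 180k array of primer-extended double-stranded 36-bp intergenic genomic probes and negative controls, to which GST-tagged P. falciparum DNA-binding domains made in E. coli were applied for 1 h in 1× PBS with 1% milk, 0.2 mg/ml BSA, 0.5% salmon testes DNA and 0.03% Triton X-100. Detection was by Alexa488 anti-GST antibody and scanning at 488 nm.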
row,Sequence,gcPBM binding intensity (ln)
1,AGTAAATTATATATCTGTACATATATATATGTGTAT [XGTACX_site5519],9.04 ± 0.28
2,TAAATAAGGAAGGAAACACACATTAAAAAATAAATA [CACACA_site618],8.84 ± 0.59
3,AAAAAAAAAAAACACACACACACACCCATACATACA [CACACA_site707],10.4 ± 0.14
4,TATATTGCCCTTCACACACACACATATATATATATA [CACACA_site2492],10 ± 0.13
5,CATACATACAGACACACACACATATAAATACATACA [CACACA_site6533],9.88 ± 0.35
6,TTTGTTGACGGACACACACACATACAGATATATATA [CACACA_site5292],9.4 ± 0.27
7,ATAATATATATATAAACACACAAAAAAAATTATATA [CACACA_site1534],8.96 ± 0.42
8,CACAGACACGGACACACACACACACCCATATATATA [CACACA_site4354],10.1 ± 0.32
9,AAAAATATTTTGGTTTGTACATATATTTTTACAATA [XGTACX_site8691],8.61 ± 0.34
10,TTTTTTTTTTTTTTTACACACTATAGGGAAAAAAAA [CACACA_site1916],8.21 ± 0.37
11,AAAATTTATAGTATGGTGCATAAAAATATATATATA,8.82 ± 0.46
12,CAAATACACGGACACACACACACAAAAAAAAAAAAA [CACACA_site6385],10 ± 0.71
13,AAAAAAAAAAAAAAGACACACATATATATATATATA [CACACA_site633],10.1 ± 0.13
14,AACATACACATATACACACACACATATATACATATA [CACACA_site1093],9.89 ± 0.23
15,AATTAACAAAAACACACACACACACCGACAAAAAAA [CACACA_site4444],10.1 ± 0.23
16,TTAATACCCGGACACACACACACAAAATAAAATACA [CACACA_site4296],9.85 ± 0.27
17,CATAGGAACATAAGTTGTACGCTATACATACAACAT [XGTACX_site1054],9.05 ± 0.45
18,AACAAAATTGAAGGAACACACATACATATTTATATA [CACACA_site6227],9.07 ± 0.41
19,AAAAAAAAAAAAAAAACACACACATACACCCAAAAA [CACACA_site7910],9.78 ± 0.23

row,Sequence,gcPBM binding intensity (ln)
1,AAAAAAAAAAAAAAAACATGCAGTTAGTGGTTTTTT [TGCATGCA_site243],8.82 ± 0.4
2,ATGTAATATTTACAACGTACAAATTATAAACATATT [XGTACX_site603],8.88 ± 0.35
3,CATATATACACATACACACACACACGGACACGCACA [CACACA_site6910],10.07 ± 0.085
4,TATATTATGACCACCACACACCTATACACATAACAT [CACACA_site7199],9.45 ± 0.16
5,GTAAAAAAAGAGCACACACACAAAAACACCCACAAA [CACACA_site1292],10.3 ± 0.23
6,TAATAAATAAGACACACACACATATATATATATTAT [CACACA_site1389],9.8 ± 0.2
7,TATACATATACATATACACACACACCCATAAATAAA [CACACA_site8372],9.8 ± 0.22
8,CAGGCACTAATAAACACACACATATAAATATAAATA [CACACA_site6320],9.38 ± 0.59
9,CTTCATAAAAATTGCACACATATAATAATGTACATA [CACACA_site2212],8.96 ± 0.36
10,AAAAAAAAAAGACACACACACAAATACAAATACATA [CACACA_site6334],10 ± 0.28
11,AAATCGTGCACGGACACATGCAGTAGCCGAGAATTA [TGCATGCA_site733],9.12 ± 0.38
12,ACTTGTAAGAAACACACACACACACCGATATATATA [CACACA_site4594],10.1 ± 0.31
13,AAAAAAAACAAACACACACACAAATATTTATATATT [CACACA_site436],9.63 ± 0.22
14,AAAAAAGAAAAAAGGACACACATAAATATACTCACG [CACACA_site2904],9.16 ± 0.48
15,AAAATAATAATAGGCACACATATATATATATATATA [CACACA_site2058],9.99 ± 0.21
16,AGACATATAATATATACACACATATATATATATATA [CACACA_site1066],9.93 ± 0.085
17,TTATAATATATATGTGGTACTTATTTATTTATTTAT [XGTACX_site7572],8.72 ± 0.49
18,ACCTATTTCAAACACACACACACACCCACAAACATA [CACACA_site977],10.1 ± 0.33
19,AAAAAAAAAAAACACACACACACATACCCATACATA [CACACA_site5575],9.98 ± 0.22

row,Sequence,gcPBM binding intensity (ln)
1,TATATTTGGAAAACATGTACATATAACAATATGTAA [XGTACX_site324],8.71 ± 0.34
2,TAATTATGCAGACACACACACACACCCAACTAAAAA [CACACA_site2569],9.96 ± 0.23
3,ACATATAAATATATTACACACACACTAAAAAAATAA [CACACA_site6209],9.69 ± 0.27
4,TTTTTTAAGTAATGAAATGATTTTCTTATAGAATAA [GTGCAC_negctrl_site395],7.96 ± 0.36
5,TTTGCCCAAAAAGGTACACACCACAATGTACATAAA [CACACA_site4599],8.85 ± 0.49
6,AAATAAAGCACACCGACACACACATATATATATATA [CACACA_site8256],10.03 ± 0.057
7,AGATTATAAAATTCTACACACATATATACCTATATA [CACACA_site5848],9.04 ± 0.42
8,ATTTTTTTGGAATTCACACACAAAAAAAAAAATAAA [CACACA_site2081],8.79 ± 0.47
9,TATAAAATTACATTTTGTCATTTATTTTTTCCCACT [TGCATGCA_negctrl_site110],8.54 ± 0.63
10,AATTTGATTATAAATTGTACATATATATATTAAAAG [XGTACX_site5461],8.66 ± 0.35
11,GTAATATATACAAAATGTACAAAACAATAACATGAT [XGTACX_site8575],9.2 ± 0.52
12,ATATATATTTTAATAACACACATATATTATATTATA [CACACA_site4387],8.7 ± 0.38
13,CAACAACAAAAAAAAAAATAATAATAATAAAAAATA [TGCATGCA_negctrl_site271],8.71 ± 0.5
14,TTATAAAAAGAACAATTAAAAAAAAATAAAATAAAA [XGTACX_negctrl_site398],8.4 ± 0.63
15,ATATTTAGGAAAAATAGTACACATTTAAATAATAAT [XGTACX_site7989],8.68 ± 0.47
16,CATACACCCCAACACACACACACACCCATATATAAT [CACACA_site8097],10.3 ± 0.37
17,ACAAAATAAAGACACACACACAAACACAAAAAAATA [CACACA_site7568],10.1 ± 0.38
18,TATACAGATATATATACACACATATATATAAATACA [CACACA_site4383],9.24 ± 0.39
19,TTATTTAAAATTTTTATGCGTATATATATAGGAACA [CACACA_negctrl_site388],8.35 ± 0.39
